Common to all, as to experiment: qHTS profiling for inhibitors of Plasmodium falciparum proliferation (AID 504749); note: nearly all actives have a fitted effect of over 60% in size
Conditions in all cases: P. falciparum in erythrocytes, SYBR Green DNA, 72 h; series mostly up to 28.7 µM

The test system of experiment [1] is CP315. The essentials: (§1)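 Readout was DNA-dye fluorescence from lysed cultures, ex 485/em 535 nm. Parasitized red cells had grown 72 h with compound; data scaled between 0.29 uM artemisinin and DMSO wells and corrected using vehicle-only plates.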
In experiment [2] the test system is CP325. In a few lines: as §1
Experiment [3] deals with CP329. The essentials:
as §1

Experiment [4] has as its system CP335. The essentials: as §1
Experiment [5] relates to DFO2036. In a few lines: as §1
Experiment [6] concerns DIV17. In a few lines: as §1
Experiment [7] has as its system DIV30. In a few lines: as §1
For experiment [8], the system named is Dd2. In a few lines: as §1
In experiment [9] the test system is ECU. In a few lines: as §1
Experiment [10] deals with FAB9. In a few lines: as §1
For experiment [11], the system named is GB4. In a few lines:
as §1

Experiment [12] has as its system HB3. The essentials:
as §1

For experiment [13], the system named is ICS. In a few lines:
as §1

The subject of experiment [14] is JCK. In a few lines:
as §1

Experiment [15] relates to N140. In a few lines:
as §1

Experiment [16] relates to P93_24. The essentials:
as §1

Experiment [17] has as its system P94_40. In a few lines: as §1
Experiment [18] concerns PAD. In a few lines: as §1
Experiment [19] relates to PC15. The essentials: as §1
Experiment [20] deals with DIV14. The essentials: as §1

Results filed as inconclusive are left out. Active and inactive are the calls of the source. Calls come from the whole dose curve; as a rule, active = well fitted inhibition curve with a large enough effect; inconclusive = small, poorly fitted or top-dose-only effect; inactive = flat fitted curve, though single readings scatter.
Potency is the fitted concentration of half-maximal effect.

Consider `CC[N+](C)(CC)CCOC(=O)C1c2ccccc2Oc2ccccc21`, for which the outcome in experiment [1], in experiment [2], in [3] and in experiment [7] was inactive. In addition, the Potency result in experiment [4], in [5], in experiment [6], in experiment [8], in experiment [9] and in experiment [10] was “inactive” each time. The Potency result in experiment [11], in [12], in experiment [13], in experiment [14], in [15] and in [16] was “inactive” in each case. Also, the Potency entry in [17], in [18] and in [19] was “inactive” each time.

`O=C1c2ccccc2S(=O)(=O)N1CCCCN1CCN(c2ncccn2)CC1`: the molecule was called inactive in experiment [1], in experiment [2], in [3] and in [7]. Also, the Potency result in experiment [4], in experiment [5], in experiment [20], in experiment [8], in experiment [9] and in experiment [10] was “inactive” in each case. Besides, the Potency result in experiment [11], in experiment [12], in experiment [13], in experiment [14], in [15] and in experiment [16] was “inactive” throughout. For the same molecule, the Potency result in experiment [17], in [18] and in experiment [19] was “inactive” in each case.

Consider `FC(F)(F)C(Cl)Br` (stereo unspecified), for which the molecule was called inactive in [1], in experiment [2], in [3] and in [7]. Also, the Potency result in experiment [4], in experiment [5], in experiment [20], in experiment [8], in [9] and in experiment [10] was “inactive” in each case. In addition, the Potency entry in experiment [11], in experiment [12], in experiment [13], in [14], in experiment [15] and in [16] was “inactive” each time. The Potency result in [17], in experiment [18] and in experiment [19] was “inactive” each time.

Turning to `Cc1cccc(C(=O)O)c1O`, the result in [1], in [2], in experiment [3] and in [7] was inactive. In addition, the Potency entry in experiment [4], in experiment [5], in experiment [8], in [9], in experiment [10] and in experiment [11] was “inactive” in each case. Also, the Potency result in [12], in [13], in experiment [14], in [15], in [16] and in experiment [17] was “inactive” throughout. Further, the Potency entry in experiment [18] and in experiment [19] was “inactive” each time.

For the molecule `O=C(O)c1cc(=O)c2ccccc2o1`, the outcome in [1], in [2], in experiment [3] and in experiment [7] was inactive. Moreover, the Potency entry in experiment [4], in experiment [5], in experiment [20], in experiment [8], in [9] and in experiment [10] was “inactive” throughout. For the same molecule, the Potency entry in experiment [12], in experiment [13], in [14], in [15], in experiment [16] and in [17] was “inactive” throughout. Further, the Potency result in [18] and in experiment [19] was “inactive” each time.

Consider `COc1nccnc1NS(=O)(=O)c1ccc(N)cc1`, for which the outcome in experiment [2], in experiment [3] and in [7] was inactive. For the same molecule, the Potency result in [4], in [5], in [20], in experiment [6], in [8] and in experiment [9] was “inactive” throughout. In addition, the Potency entry in [10], in [11], in experiment [12], in experiment [13], in experiment [14] and in experiment [15] was “inactive” throughout. The Potency result in experiment [16], in [17], in experiment [18] and in experiment [19] was “inactive” in each case.

Regarding `OC[C@@H](O)[C@@H](O)[C@H](O)[C@H](O)CO`, the molecule was classed as inactive in experiment [1], in experiment [2], in [3] and in experiment [7]. The Potency result in experiment [5], in experiment [20], in [6], in experiment [8], in experiment [9] and in [10] was “inactive” throughout. Further, the Potency result in [11], in experiment [12], in experiment [13], in experiment [14], in [15] and in [16] was “inactive” in each case. Also, the Potency result in experiment [17], in experiment [18] and in [19] was “inactive” in each case.

For the molecule `Cc1cc(C)c(NC(=O)CN(CC(=O)O)CC(=O)O)c(C)c1Br`, the call in [1], in experiment [2], in experiment [3] and in [7] was inactive. In addition, the Potency result in experiment [4], in [20], in [6], in experiment [8], in [10] and in experiment [11] was “inactive” throughout. The Potency entry in experiment [12], in [13], in experiment [14] and in [19] was “inactive” throughout.

For `Cc1c(NC(=O)c2cccnc2)c(=O)n(-c2ccccc2)n1C`, the call in experiment [2], in [3] and in experiment [7] was inactive. Moreover, the Potency result in experiment [4], in [5], in [20], in experiment [6], in experiment [8] and in experiment [9] was “inactive” in each case. Moreover, the Potency entry in experiment [10], in experiment [11], in experiment [12], in experiment [13], in experiment [14] and in experiment [15] was “inactive” throughout. Further, the Potency result in [16], in experiment [17], in [18] and in experiment [19] was “inactive” throughout.

Take `Cc1cc(OI)c(C(C)C)cc1-c1cc(C(C)C)c(OI)cc1C`: the result in experiment [1] and in experiment [3] was inactive. Moreover, the Potency result in [5], in experiment [10] and in experiment [14] was “inactive” throughout. Moreover, the Potency in experiment [20] was 10.7 µM (active); in experiment [6], 13.5 µM (active); in [8], 10 µM (active); in [11] it was 13.5 µM (active); in [15], 12.6 µM (active); in [17], 11.2 µM (active). Moreover, in experiment [19], the Potency is 11.2 µM (active).

For the molecule `CC(=O)OCC(COC(C)=O)OC(C)=O`, the outcome in experiment [1], in [2], in [3] and in experiment [7] was inactive. The Potency entry in experiment [5], in experiment [20], in experiment [6], in [8], in [9] and in experiment [10] was “inactive” in each case. The Potency result in experiment [11], in experiment [12], in experiment [13], in [14], in [15] and in [16] was “inactive” each time. For the same molecule, the Potency result in experiment [17], in [18] and in experiment [19] was “inactive” in each case.

Consider `N[C@@H](Cc1ccc(O)cc1)C(=O)O`, for which the molecule was classed as inactive in [1] and in experiment [3]. Besides, the Potency result in experiment [4], in [5], in experiment [20], in [6], in experiment [8] and in [9] was “inactive” in each case. Moreover, the Potency result in experiment [10], in experiment [11], in experiment [12], in experiment [13], in experiment [14] and in [15] was “inactive” each time. In addition, the Potency entry in experiment [16], in experiment [17], in experiment [18] and in experiment [19] was “inactive” throughout.

For `CN1C[C@@H]2C[C@H]1CN2c1cc2c(cc1F)c(=O)c(C(=O)O)cn2C1CC1`, the figures for the Potency in experiment [4], in experiment [8] and in [16] were 1.2 µM (active), 1.41 µM (active) and 1.58 µM (active), respectively. Further, the Potency entry in experiment [6], in [10], in [12], in experiment [14] and in experiment [18] was “inactive” in each case.

For the molecule `Cc1cc(-n2nc3ccc(Cl)cc3n2)c(O)c(C(C)(C)C)c1`, the call in [1], in experiment [2], in experiment [3] and in experiment [7] was inactive. Moreover, the Potency result in [4], in experiment [20], in experiment [6], in experiment [8], in [10] and in [11] was “inactive” throughout. For the same molecule, the Potency result in [12], in [13], in experiment [14] and in [19] was “inactive” each time.

As for `CC(=O)N(CC(O)CO)c1c(I)c(C(=O)NCC(O)CO)c(I)c(C(=O)NCC(O)CO)c1I` (stereo unspecified), the outcome in experiment [1], in experiment [2], in experiment [3] and in experiment [7] was inactive. Besides, the Potency entry in [5], in experiment [8], in [10], in [14] and in [17] was “inactive” in each case. Also, the Potency is 10 µM (active) in experiment [12] and 7.08 µM (active) in experiment [13].
